Data published in the supplement of paper PMC13392028.
Over roughly 4,100 sequences, “RBNS R-value (6-mer enrichment in protein-bound RNA vs input library)” has its median near 0.96; the highest 2% begin near 2.4. Many of the other results were omitted from the sample, so the highest values are more common in it than they were.

Test system: PyIESI-1 RRM domain (Plasmodium yoelii PY17X_0911200 aa 795-956, GST fusion)
Assay: RBNS R-value (6-mer enrichment in protein-bound RNA vs input library) (ratio); higher = stronger binding preference; the methods of the paper give 50 / 100 / 500 nM protein instead
Procedure: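 RNA Bind-n-Seq: recombinant GST-tagged IESI-1 RRM domain was incubated at room temperature with a random 40-nt in vitro transcribed RNA library at 250, 500 or 1000 nM protein. Bound RNA was pulled down on glutathione beads and sequenced. R-value is the enrichment of each 6-mer in the bound RNA relative to the input library. Each 6-mer sits inside the random 40-mer context, not as an isolated oligo. Values are replicate 1 only.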

Sequence	RBNS R-value (protein concentration: 250 nM)	RBNS R-value (protein concentration: 500 nM)	RBNS R-value (protein concentration: 1000 nM)
GAAUGC	1.17	1.18	1.17
UGCUUU	1.1	1.15	1.18
UCUGAU	4.51	4.2	4.42
AAUGAA	1.03	1.02	1.02
AUGAUA	4.79	4.63	5.14
GUAAGU	0.66	0.682	0.638
CGAUAC	1.26	1.34	1.39
CCGCUA	0.743	0.757	0.758
UGGAUU	1.02	1.04	1.01
UUCGAU	1.93	1.95	2.08
UCACCA	0.862	0.849	0.9
UCGAUA	1.17	1.23	1.29
UACUAC	0.519	0.53	0.491
CCUAGC	0.86	0.888	0.886
GUUGAG	0.856	0.907	0.877
AUGAGA	1.6	1.58	1.57
AUUUGA	2.85	2.67	2.75
GAUGUU	2.92	2.8	2.87
CUGAAU	1.09	1.11	1.07
GGGGGA	1.03	1.05	1.01
CGAAUG	1.41	1.37	1.35
GCCCUU	0.971	1.02	1.03
CGCAAG	0.91	0.907	0.917
UGAUUG	5.45	4.95	4.94
UCGUGG	0.808	0.811	0.782
UGCCUC	1.11	1.13	1.19

Sequence	RBNS R-value (protein concentration: 250 nM)	RBNS R-value (protein concentration: 500 nM)	RBNS R-value (protein concentration: 1000 nM)
AGUGAC	1.01	1.04	1.02
UUGACA	1.57	1.54	1.56
ACUCUC	0.893	0.906	0.906
AAUGAU	5.76	5.22	5.56
CUGAUA	3.66	3.59	3.88
GGGUGU	0.909	0.99	0.941
GAUCAG	1.21	1.23	1.26
CCUGAU	4.76	4.47	4.65
AGAUCA	0.82	0.812	0.814
CUGCCA	1.03	1.05	1.07
UCCGUG	1.12	1.15	1.16
AGAUGC	1.47	1.52	1.65
CGUGAG	0.911	0.913	0.868
UACAGC	0.713	0.73	0.722
CACACU	0.829	0.834	0.839
CUCGGA	0.971	0.974	0.939
UGUGAG	1.11	1.1	1.05
AGUCAG	0.665	0.689	0.664
CCAUUU	0.871	0.913	0.936
AUUCGC	1.47	1.43	1.46
GAUUAG	2.44	2.41	2.5
GGGCCG	1	1.01	0.999
UAUUUA	0.42	0.445	0.418
GUCAAC	0.681	0.708	0.688
AUAUAA	0.522	0.55	0.539
GAUUCU	2.89	2.77	2.85
